Screening results from PubChem BioAssay.
EPAC2 agonist: activates human EPAC2 exchange factor. Q8WZA2. EPAC2 activation, biochemical qHTS; response scale: 100% = 6.5 mM cAMP response. Potency, µM (series often up to 154 µM), without a hit: at the highest dose activation, actives largely listed as activators. 0.079% of 360,000 active. AID 720711; also: potency is read from the fitted curve at half-maximal effect; nearly all actives have a fitted effect of over 50% in size
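Compounds were added across a concentration range to EPAC2 (100 nM), RAP1B-BODIPY-GDP (250 nM) and GDP (50 uM). After 5 min at room temperature, fluorescence was recorded at 5-min intervals for 30 min.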
EPAC1 ag: agonists of human EPAC1; O95398; 0.073% of 360,000 active; EPAC1 agonist qHTS, biochemical assay; response scale: 100% = response to 6.5 mM cAMP; Potency, µM (doses to about 154 µM), inactives show at the highest dose activation, most hits filed as activators; also: potency is read from the fitted curve at half-maximal effect; nearly all actives have a fitted effect of over 60% in size
Target sequence (O95398 whole entry, looked up): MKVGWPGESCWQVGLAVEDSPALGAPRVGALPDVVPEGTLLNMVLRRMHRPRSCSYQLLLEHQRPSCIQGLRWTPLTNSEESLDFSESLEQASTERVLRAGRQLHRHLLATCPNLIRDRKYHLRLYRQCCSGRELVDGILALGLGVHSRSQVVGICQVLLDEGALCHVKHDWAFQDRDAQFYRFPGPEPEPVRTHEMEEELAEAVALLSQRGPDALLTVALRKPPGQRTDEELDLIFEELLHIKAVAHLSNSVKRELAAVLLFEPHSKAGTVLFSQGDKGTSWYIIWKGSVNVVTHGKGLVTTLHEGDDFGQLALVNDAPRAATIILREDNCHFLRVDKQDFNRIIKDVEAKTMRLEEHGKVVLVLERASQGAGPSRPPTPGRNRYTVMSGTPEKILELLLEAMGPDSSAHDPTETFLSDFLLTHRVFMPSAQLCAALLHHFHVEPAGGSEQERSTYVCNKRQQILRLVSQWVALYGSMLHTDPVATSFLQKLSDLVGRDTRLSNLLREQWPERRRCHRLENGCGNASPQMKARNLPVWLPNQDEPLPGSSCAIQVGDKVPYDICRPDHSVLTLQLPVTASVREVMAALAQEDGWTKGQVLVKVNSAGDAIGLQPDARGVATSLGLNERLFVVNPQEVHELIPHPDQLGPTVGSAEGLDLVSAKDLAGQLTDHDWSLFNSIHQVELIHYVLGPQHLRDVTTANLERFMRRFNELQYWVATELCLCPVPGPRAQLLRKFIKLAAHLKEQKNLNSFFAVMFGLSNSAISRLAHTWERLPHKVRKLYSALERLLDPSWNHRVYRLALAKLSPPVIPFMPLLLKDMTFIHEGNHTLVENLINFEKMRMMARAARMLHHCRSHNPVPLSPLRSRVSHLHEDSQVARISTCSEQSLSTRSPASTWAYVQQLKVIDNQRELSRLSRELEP
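Multi-concentration qHTS readout: loss of Rap1B-bound BODIPY-GDP fluorescence driven by 100 nM EPAC1 with excess GDP (50 uM), monitored kinetically at room temperature; agonist response expressed relative to 6.5 mM cAMP.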
LDHA block: blocks human lactate dehydrogenase A; P00338; purified LDHA, NADH/diaphorase-resazurin fluorescence; hits give low values; activity change, % (values are at about 110 or 230 µM); 0.15% of 480,000 active; in the data active = activity change below about -30%; inconclusive = mostly about -25% to -30%;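 also: plate controls were DMSO wells for no effect and wells without enzyme for full effect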
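Human LDH5 at 2 nM final in Tris HCl pH 7.4 with 0.06 mM NADH and 0.2 mM pyruvate, reacted 5 minutes at room temperature. Remaining NADH coupled via diaphorase/resazurin; resorufin fluorescence read at 0 and 20 minutes, normalized to enzyme-free and DMSO wells.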
EPAC1 antag: blocks human EPAC1 exchange factor | 0.14% of 360,000 active | Potency, µM (top dose mostly 115 µM), without a hit: at the highest dose activity change, negative = inhibition, hits mostly inhibitors | AID 720709 | EPAC1 GEF assay, Rap1b-BODIPY-GDP exchange fluorescence | O95398;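 also: potency is read from the fitted curve at half-maximal effect; plate controls were vehicle for no effect and positive control for full effect; nearly all actives have a fitted effect of over 50% in size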
EPAC2 antagonist: EPAC2 (human) antagonism; Q8WZA2; EPAC2 GEF exchange of Rap1B-BODIPY-GDP, fluorescence; Potency, µM (series often up to 114 µM), for the others: at the top dose activity, negative = inhibition, actives largely listed as inhibitors; 0.18% of 360,000 active; also: potency is read from the fitted curve at half-maximal effect; % is scaled to controls: 0 for no effect and ±100 for the full control effect; nearly all actives have a fitted effect of over 45% in size
USP1-UAF1 inh: blocks the human USP1/UAF1 deubiquitinase complex; O94782; recombinant USP1/UAF1, Ub-Rhodamine cleavage fluorescence; Potency, µM (top dose mostly 57.1 µM), for inactives: top-dose activity change, negative = inhibition, actives largely listed as inhibitors; 0.23% of 390,000 active; AID 743255; also: potency is read from the fitted curve at half-maximal effect; % is scaled to controls: 0 for no effect and ±100 for the full control effect; nearly all actives have a fitted effect of over 60% in size
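1 nM enzyme complex + cpd, 15 min RT; start with Ub-Rho 150nM final; kinetic fluorescence ex 480/em 540, 6 reads q60 s. Buffer 50mM HEPES pH 7.8, 0.5mM EDTA, 0.1 mg/ml BSA, 1mM TCEP, 0.01% Tween-20.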
* hit, by the source's call; ? = inconclusive; . = no result shown. Hits are enriched below; roughly 0.56% of the tested compounds scored in any of these assays. Unless noted, calls follow the shape of the dose curve; as a rule, active = well fitted curve in the direction sought with a large enough effect; inconclusive = small, poorly fitted or top-dose-only effect, or another doubt; inactive = no such curve, though single readings can be large; an effect the other way counts as inactive or inconclusive.

SMILES	EPAC2 agonist	EPAC1 ag	LDHA block	EPAC1 antag	EPAC2 antagonist	USP1-UAF1 inh
CCn1c(O)c(C=Nc2ccc(N3CCOCC3)cc2)c(=O)n(CC)c1=S	100µM*	6.8%	3.6	1.2%	112.5%	17.8µM*
O=C(OC1CCN(CCCl)CC1)C(c1ccccc1)c1ccccc1	9.7%	6.5%	-9.1	2.5%	12.6µM*	-23.8%
COc1ccc(/C=C2/C(=O)NC(=S)N(C3CC3)C2=O)cc1CN1C(=O)c2ccccc2C1=O	-6.0%	9.8%	-35.7*	40.9%	-7.4%	-13.8%
O=P(NCc1ccccc1)(Oc1ccccc1)Oc1ccccc1	9.3%	3.1%	-3.5	-11.0%	?	-1.4%
COc1cc2c(c(OC)c1OC)CC(N)CCC2 (stereo unspecified)	.	.	3.2	.	.	.
CCOC(=O)c1c(/N=C/C2C(=O)NC(=O)NC2=O)sc2c1CCC2	8.8%	-12.3%	4.2	-16.9%	-20.3%	-10.4%
COc1ccccc1C=C1C(=O)NC(=S)NC1=O	13.1%	12.4%	-56.7*	-17.3%	-12.1%	-1.9%
Cc1noc(C)c1C1SCC(=O)Nc2c1c(C)nn2-c1ccccc1 (stereo unspecified)	.	.	-21.0	.	.	.
CN1Cc2c(c(C#N)c(N)n(C)c2=S)CC1(C)C	?	?	9.4	41.2%	24.5%	28.2µM*
CN1C(=O)C(=Cc2ccccc2OCc2ccccc2Cl)C(=O)N(C)C1=O	4.3%	7.9%	-45.0*	-25.9%	-12.1%	-1.6%
COc1ccc(-c2cc3ccc(OC(=O)N(C)C)cc3oc2=O)cc1	.	.	-0.6	.	.	.
CC(C)OC(=O)C1C2c3ccccc3C(c3ccccc32)C1C(=O)OC(C)C (stereo unspecified)	.	.	13.0	.	.	.
CN1C(=O)C(=Cc2ccccc2OCc2ccc(C(=O)O)cc2)C(=O)N(C)C1=O	2.9%	6.5%	-34.7*	-14.3%	-7.1%	-23.3%
COc1ccc(N2C(=O)/C(=C/C=C/c3ccccc3[N+](=O)[O-])C(=O)NC2=S)cc1	-4.4%	-3.8%	-2.7	44.7µM*	-7.6%	?
COC(=O)C1=C(C(=O)OC)C2c3ccccc3C1c1ccccc12	5.9%	0.7%	1.3	-20.5%	-19.5%	-20.8%
COc1cccc(N2C(=O)NC(=O)/C(=C/c3ccc([N+](=O)[O-])s3)C2=O)c1	4.2%	1.9%	20.7	?	-22.9%	?
CCOC(=O)c1cc(CC)sc1/N=C/C1C(=O)NC(=S)NC1=O	89.1µM*	-1.8%	-3.4	4.5%	200.5%	?
CC(Nc1ccc([N+](=O)[O-])c2cnccc12)c1ccc(F)cc1 (stereo unspecified)	.	.	1.7	.	.	.
COC(=O)c1nc(-c2ccc3c(n2)C(=O)C(N)=C(OC)C3=O)c(N)c(-c2ccc(OC)c(OC)c2O)c1C	-2.2%	8.8%	27.5	-23.5%	-16.3%	7.08µM*
CC12CC[C@H]3[C@@H](CCC4(O)CC(O)CCC34/C=N/O)C1(O)CCC2C1=CC(=O)OC1 (stereo partly specified)	.	.	0.9	.	.	.
COc1ccc(CCNCc2ccc(Cl)cc2)cc1	.	.	7.5	.	.	.
CN1C(=O)C(=Cc2ccccc2OS(=O)(=O)c2ccccc2)C(=O)N(C)C1=O	4.6%	5.0%	-9.6	9.3%	3.1%	-15.9%
S=C(Nc1ccccc1)Nc1ccccn1	2.4%	89.1µM*	-5.4	14.8%	-4.6%	-11.2%
N#Cc1c(-c2ccc([N+](=O)[O-])o2)no[n+]1[O-]	.	.	19.7	.	.	.
CCN(CC)C(=O)c1ccc(NC(=O)COc2ccc3c(C)cc(=O)oc3c2)cc1	.	.	14.4	.	.	.
SMILES	EPAC2 agonist	EPAC1 ag	LDHA block	EPAC1 antag	EPAC2 antagonist	USP1-UAF1 inh
c1ccc(CCNCc2ccc3[nH]ccc3c2)cc1	.	.	2.0	.	.	.
N#Cc1ccc(NC(=O)Cn2nc(C(=O)O)c3ccccc3c2=O)cc1Cl	.	.	9.1	.	.	.
CC12CC(=O)C3C(CCC4CC(=O)C=CC43C)C1CCC2=O (stereo unspecified)	1.8%	-4.9%	-1.2	-18.6%	0.9%	-12.7%
Cn1cccc1/C=C1\C(=O)NC(=O)N(Cc2ccccc2Cl)C1=O	5.4%	-6.5%	-17.0	79.4µM*	-4.0%	-9.8%
Cc1ccccc1N1C(=O)NC(=O)/C(=C\c2ccc3c(c2)CCCN3Cc2ccccc2)C1=O	-3.2%	12.3%	0.5	35.5µM*	-5.0%	?
CC[C@H](C)/C=C(C)/C=C/C1=CC2=C(Cl)C(=O)[C@](C)(OC(C)=O)C(=O)C2=CO1	9.7%	11.6%	5.4	?	8.91µM*	25.1µM*
COc1ccc(/C=C2/C(=O)NC(=O)N(c3ccccc3)C2=O)cc1CN1C(=O)c2ccccc2C1=O	8.0%	5.2%	-6.4	2.4%	-2.7%	-12.4%
O=C1NC(=O)N(Cc2ccco2)C(=O)/C1=C/c1ccc(-c2cccc([N+](=O)[O-])c2)o1	-0.4%	3.6%	-14.6	50.1µM*	-26.7%	?
C=CCN1C(=O)NC(=O)/C(=C\c2ccc(-c3ccccc3[N+](=O)[O-])o2)C1=O	0.5%	13.7%	2.2	-20.5%	-5.8%	-7.6%
CCOc1ccc(N2C(=O)NC(=O)/C(=C\c3cc(OC)c(OC)cc3[N+](=O)[O-])C2=O)cc1	10.9%	15.9%	-2.5	-20.9%	14.0%	?
Fc1ccc(NC(=S)NCCc2cnc[nH]2)cc1	.	.	4.3	.	.	.
CCOC(=O)C1CCCN(c2ccc([N+](=O)[O-])c3nonc23)C1 (stereo unspecified)	100µM*	89.1µM*	1.1	78.6%	117.8%	25.1µM*
CCn1c(O)c(C=Nc2ccc(N3CCOCC3)c(Br)c2)c(=O)n(CC)c1=S	2.4%	2.6%	-2.1	0.6%	-5.3%	-10.6%
COC(=O)C1C2c3ccccc3C(c3ccccc32)C1(C)C(=O)OC (stereo unspecified)	7.1%	2.1%	-0.7	3.9%	31.6µM*	2.2%
COc1ccc(CNCCc2c[nH]c3ccc(OC)cc23)cc1	.	.	11.2	.	.	.
ClCCN(CCCl)c1ccc(C=Cc2ccncn2)cc1	15.7%	17.6%	0.1	0.0%	-13.7%	25.1µM*
CCOC(=O)C1=C(N)OC(c2ccccc2)=C(C(=O)OCC)C12C(=O)Nc1ccc(Br)cc12 (stereo unspecified)	.	.	9.3	.	.	.
CCOc1cccc(N2C(=O)/C(=C/c3ccco3)C(=O)NC2=S)c1	1.6%	0.5%	2.2	?	35.0%	-13.0%
CCN1C(=O)NC(=O)/C(=C/c2cc(C)n(-c3sc(C)c(C)c3C#N)c2C)C1=O	10.5%	5.5%	-2.3	-14.0%	8.6%	-11.6%
